In the library only some 21% were active in any assay of this set; here they are far more common.
ClpP mod: qHTS Assay for Activators of ClpP | purified B. subtilis ClpP, FRET peptide cleavage, 20 min | Potency, µM (series often up to 57.5 µM) | 1.9% of 340,000 active | AID 651965, 2013; active means well fitted falling curve with a large enough effect; inconclusive means small, poorly fitted or top-dose-only effect; inactive means no such curve, though single readings can be large or run the other way; further: the source files actives as falling curves though it sought activators and does not explain the sign; nearly all actives have a fitted effect of over 65% in size
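ClpP 10 microg/mL final, pH 8 Tris/KCl buffer with BSA, glycerol, Tween-20; compound pinned in; FRET-FV substrate; RT 20 min; Ex320/Em430; ΔFRET vs ADEP 5.8 microM, DMSO, no enzyme.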
DT40 TDP1 CPT: qHTS for Inhibitors of human tyrosyl-DNA phosphodiesterase 1 (TDP1): qHTS in cells in presence of CPT; 12% of 420,000 active; Potency, µM (series often up to 46.2 µM), most hits filed as inhibitors; chicken DT40 Tdp1-/-;hTDP1 cells + 20 nM CPT, ATP luminescence, 48 h; AID 686979, 2013; further: nearly all actives have a fitted effect of over 55% in size
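Chicken DT40 Tdp1-/- cells complemented with human TDP1, 400 cells/well, exposed to compounds plus 20 nM camptothecin for at least 48 h at 37 C; viability read as ATP content by CellTiter-Glo luminescence.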
IL-1B inflam inh: qHTS for Inhibitors of Inflammasome Signaling: IL-1-beta AlphaLISA Primary Screen; THP-1 LPS/ATP IL-1B secretion, AlphaLISA, 16 h; hits give low values; activity change, % at 57.5 µM; 4.7% of 360,000 active; AID 743279, 2014; in the data active means activity change below about -50%; inconclusive means mostly about -30% to -49%
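THP-1 cells pretreated 1 hr with compounds (up to 57.5 uM final), then stimulated with LPS (250 ng/mL final) plus ATP (1.25 mM final); secreted IL-1B measured by AlphaLISA after 16 hr, decreased signal indicating inhibition.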
D3 ag: qHTS of D3 Dopamine Receptor Agonist: qHTS. D3R DiscoveRx beta-arrestin cells, luminescence, 90 min. max activation, %. 0.58% of 410,000 active; in the data active means max activation above about 30%
Target sequence (P35462 whole entry, looked up): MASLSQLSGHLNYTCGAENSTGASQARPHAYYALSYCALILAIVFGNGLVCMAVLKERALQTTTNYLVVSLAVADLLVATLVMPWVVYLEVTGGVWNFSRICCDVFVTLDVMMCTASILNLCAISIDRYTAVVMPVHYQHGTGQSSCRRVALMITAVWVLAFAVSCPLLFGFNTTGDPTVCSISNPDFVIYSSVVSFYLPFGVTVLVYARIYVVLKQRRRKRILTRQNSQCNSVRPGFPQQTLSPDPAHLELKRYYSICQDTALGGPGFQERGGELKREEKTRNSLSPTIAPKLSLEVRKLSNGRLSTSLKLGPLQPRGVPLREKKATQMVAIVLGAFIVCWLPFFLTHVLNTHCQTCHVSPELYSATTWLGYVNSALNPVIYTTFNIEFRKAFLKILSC
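Agonist mode: compounds and dopamine controls were applied to plated cells for 90 min at 37 degrees C after an overnight attachment at 1500 cells/well. Luminescent read-out followed 30 - 60 minutes at room temperature with DiscoveRx detection reagent.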
D3 antag: qHTS of D3 Dopamine Receptor Antagonist: qHTS | D(3) dopamine receptor (Homo sapiens), P35462 | 2.5% of 360,000 active | max response, negative = inhibition, % | D3R cells, DiscoveRx beta-arrestin luminescence, antagonist mode; hits give low values | AID 652054, 2013; in the data active means max response below about -50%; inconclusive means no clear call, values can overlap the other calls
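Cells plated overnight at 1500 cells/well, then exposed to library compounds with dopamine controls for 90 minutes at 37 degrees C. DiscoveRx reagent added for 30–60 minutes at room temperature; luminescence read, quantitative HTS format.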
DT40 TDP1 no CPT: qHTS for Inhibitors of human tyrosyl-DNA phosphodiesterase 1 (TDP1): qHTS in cells in absence of CPT; DT40 Tdp1-/- hTDP1 cells, no CPT, ATP luminescence, 48 h; 15% of 420,000 active; Potency, µM (top dose mostly 46.2 µM), most hits filed as inhibitors; further: nearly all actives have a fitted effect of over 55% in size
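Seeded 400 DT40-hTDP1 cells/well (vehicle DMSO, no 20 nM CPT); pinned compounds; ≥48 hr at 37 °C; CellTiter-Glo luminescence as viability measure.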
Hits are given with their value; n = inactive; u = inconclusive; x = no result shown; [ ] = dose if it differs, or a comment. Unless noted, the call rests on the fitted dose curve; in most records, active means well fitted inhibition curve with a large enough effect; inconclusive means small, poorly fitted or top-dose-only effect; inactive means flat fitted curve, though single readings scatter.

SMILES	ClpP mod	DT40 TDP1 CPT	IL-1B inflam inh	D3 ag	D3 antag	DT40 TDP1 no CPT
Cc1oc2c(c(C)cc3oc(=O)c(CC(=O)NCc4ccccc4)c(C)c32)c1C	n	n	x	n	x	n
Cc1cccc(NC(=O)CNC(=O)CN2C(=O)NC3(CCCc4ccccc43)C2=O)c1C (centres undefined)	n	n	n	n	n	n
CCOc1ccccc1NC(=O)c1cc(=O)c2ccc(C)cc2o1	n	n	x	n	x	n
CCCCC(=O)Nc1ccc(C(=O)Nc2nc(CC(=O)OCC)cs2)cc1	n	22µM	n	n	n	u
CN1CCC(N(C)C(=O)/C(C#N)=C/c2ccccc2)CC1	n	n	n	n	n	n
Clc1ccccc1OCCn1cnc2ccccc21	n	n	n	n	n	n
Cn1c(=O)n(C)c2cc(CNCc3ccc(C(=O)O)cc3)ccc21	n	n	x	n	x	n
c1ccc(-c2oc3ncnc(NCCN4CCOCC4)c3c2-c2ccccc2)cc1	16µM	u	-82	n	n	u
C/C(=N\NC(=O)c1c(Cl)c(C)nn1C)c1cccc(NC(=O)COc2ccc(Cl)cc2)c1	n	u	n	n	n	16µM
CN1CCN(C(=O)c2cc3nc(-c4ccccc4)cc(-c4ccccc4)n3n2)CC1	n	n	u	n	n	u
COC(=O)C1CCN(Cc2ccc3c(c2)CN(C(=O)c2sc(C)nc2C)CCO3)CC1	x	n[9.04 µM]	x	x	x	n
Cc1cc(C(=O)Nc2ccc3c(c2)OCCO3)ccc1[N+](=O)[O-]	n	n	n	n	-62.5	u
O=C1CCCc2nc(N3CCCCC3)sc21	n	n	n	n	-59	n
NC(=O)c1cc(-c2ccccc2)sc1NC(=O)Cc1ccc(S(=O)(=O)N2CCOCC2)s1	u	n	n	n	n	n
CCc1ccc(NC(=O)C(C)OC(=O)CC(NC(C)=O)c2ccccc2)cc1 (centres undefined)	x	n	n	n	n	u
Oc1ccc(-c2csc(Nc3ccccn3)n2)cc1	x	u	-73	n	n	u
COc1cc(-c2cc(C(=O)Nc3ccc(N4CCOCC4)cc3)c3ccccc3n2)cc(OC)c1OC	n	2.59µM	n	n	n	1.84µM
Cc1ccc(C)c(NC(=S)N2CCN(c3cccc(C(F)(F)F)c3)CC2)c1	n	u	n	n	n	n
O=C(CN1CCN(Cc2ccccc2)CC1)Nc1ccccc1-c1ccccc1	x	26µM	n	n	n	29µM
CCc1ccccc1NC(=O)CSCc1cnn(-c2ccccc2)c1-n1cccc1	n	u	x	n	x	u
CCc1nc(SCC(=O)Nc2cc(C)ccc2OC)c2c(C)c(C)sc2n1	x	n	n	n	n	15µM
Cc1ccc(S(=O)(=O)N(C)C)cc1NC(=O)COC(=O)Cc1ccccc1F	n	n	n	n	n	n
COc1cc(NS(=O)(=O)c2ccc(N/C=C\C(=O)c3ccc(C)cc3)cc2)nc(OC)n1	n	12µM	n	n	n	21µM
O=C(Nc1cccc(C(F)(F)F)c1)Nc1ccc(N2CCCC2)c(S(=O)(=O)Nc2ccccc2Cl)c1	n	3.3µM	-71	n	u	2.9µM
Cc1cccc(NC(=O)c2ccc(N3CCCCC3)c([N+](=O)[O-])c2)n1	n	u	n	n	n	13µM

Source: PubChem BioAssay
